± gives the standard deviation of the averaged measurements.

Compound in the test: CCCCN=C=S [butyl isothiocyanate]
As to the kind of experiment: control-subtracted net OSN firing rate; higher = stronger neuronal activation. The settings on record: odorant dilution (vol/vol): 1/100. The procedure: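 Single sensillum recordings from olfactory sensory neurons. The neurons sit in the maxillary palp or antennal sensilla of D. melanogaster (wild type, mutants, or at1 empty-neuron lines expressing Or42a homologs or the A181D S307P mutant) and of four Scaptomyza species. Each odorant was given as a 1 s pulse from 20 µl loaded on filter paper at 1:100 vol/vol, diluted in mineral oil (γ-hexalactone in DMSO). Spikes were counted in a 0.5 s window starting 0.2 s after onset, background was subtracted, the count was doubled, and the mean solvent-control response was subtracted.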
Take S. flava pb1a-like: the “control-subtracted net OSN firing rate” value was found to be 90.7 ± 22 spikes/s.
Then S. montana pb1a-like, with 92.3 ± 11 spikes/s; and S. pallida pb1b-like, with -4.33 ± 11 spikes/s.
To Or67dGal4; UAS-SflaOr42a4 at1 belongs 120 ± 36 spikes/s.
To Or67dGal4, UAS-Sfla Or42a4/+ at1 belongs 22.6 ± 4.1 spikes/s.
For S. flava pb3b-like, the “control-subtracted net OSN firing rate” value was 1.67 ± 15 spikes/s.
To S. flava pb1b-like belongs -17.7 ± 20 spikes/s; to S. hsui pb3b-like, 1 ± 2.8 spikes/s.
To Canton-S (D. melanogaster) pb1b belongs -2.22 ± 8 spikes/s; to Canton-S (D. melanogaster) pb2a, 3.43 ± 2.8 spikes/s; to S. pallida pb3a-like, -3 ± 7.5 spikes/s.
To Canton-S (D. melanogaster) pb1a belongs 8 ± 8.9 spikes/s; to S. pallida pb2a-like, 5 ± 7.6 spikes/s; to S. pallida pb3b-like, -1.67 ± 20 spikes/s.
For S. montana pb2a-like, the “control-subtracted net OSN firing rate” value stood at 2 ± 4.6 spikes/s.
To Canton-S (D. melanogaster) pb2b belongs -1.71 ± 8.6 spikes/s; to Or67dGal4, UAS-Sfla A181D S307P/+ at1, 29 ± 10 spikes/s; to S. montana pb3b-like, 0.333 ± 6.1 spikes/s.
As for Canton-S (D. melanogaster) pb3a, the “control-subtracted net OSN firing rate” value was found to be 2.5 ± 6.6 spikes/s.
To S. montana pb3a-like belongs 0.667 ± 10 spikes/s; to Or67dGal4, UAS-Dmel Or42a at1, 10.3 ± 7.7 spikes/s.
On to Or67dGal4, UAS-Sfla Or42a3/+ at1, for which the “control-subtracted net OSN firing rate” value was 27.7 ± 5 spikes/s.
In the case of Or67dGal4, UAS-Spal Or42a at1, the “control-subtracted net OSN firing rate” value turned out to be 18.2 ± 16 spikes/s.
Then Or67dGal4, UAS-Sfla Or42a4 at1, with 96.7 ± 25 spikes/s; and S. flava pb2b-like, with -1.33 ± 10 spikes/s; and Or67dGal4, UAS-Sfla Or42a3 at1, with 46 ± 28 spikes/s.
To S. montana pb1b-like belongs -15 ± 6.8 spikes/s.
To S. pallida pb2b-like belongs 2.67 ± 9.3 spikes/s; to Or67dGal4; UAS-SflaOr42a3 at1, 74.8 ± 23 spikes/s.
Consider S. hsui pb3a-like, for which the “control-subtracted net OSN firing rate” value worked out at 0 ± 6.8 spikes/s.
Then S. hsui pb2b-like, with 3.67 ± 6.9 spikes/s; and Or67dGal4, UAS-Sfla Or42a2 at1, with 2.86 ± 5 spikes/s.
To S. hsui pb1a-like belongs 7.67 ± 5.8 spikes/s; to S. flava pb3a-like, 5.67 ± 8.2 spikes/s.
For the target S. flava pb2a-like, the “control-subtracted net OSN firing rate” value was -3 ± 8.9 spikes/s.
Then Or67dGal4; UAS-A181D S301P at1, with 68.6 ± 33 spikes/s.
Then S. hsui pb1b-like, with -1 ± 5.2 spikes/s; and S. hsui pb2a-like, with -1 ± 6 spikes/s; and Canton-S (D. melanogaster) pb3b, with 2 ± 11 spikes/s.
To S. pallida pb1a-like belongs 11.7 ± 10 spikes/s.
